PubChem BioAssay (EPA / NIEHS)
Where “and” joins values, the source holds several entries; their conditions need not be identical. Equal values may be shown once. Where a structure was tested more than once in an assay, its records may differ in their call. Calls of active or inactive are those of the source. The calls were made as follows: active = hit-call score of the fitted dose curve at least 0.9, where 1 is the maximum; inactive = score below 0.9.

read-out: solute carrier (SLC22A1), SLC22A1 (gene 6580); assay: LTEA_HepaRG_SLC22A1: Life Technologies and Expression Analysis (LTEA) Assay for solute carrier (SLC22A1) using HepaRG (AID 2283524); settings: mRNA level, 48 h; actives raise or lower the signal;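 as to AC50: TaqMan qRT-PCR normalized to ACTB GAPDH and POLR2A housekeeping genes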
Protocol: LTEA_HepaRG is a cell based, multiplexed-readout assay that uses HepaRG, a human liver cell line, with measurements taken at 48 hours after chemical dosing on a 96-well plate.LTEA_HepaRG_SLC22A1 is one of 102 assay component(s) measured in the LTEA HepaRG cell culture assay. It is a marker of NR mediated transport.Data from the assay component LTEA_HepaRG_SLC22A1 was analyzed into 1 endpoint. This assay endpoint, LTEA_HepaRG_SLC22A1, was analyzed with bidirectional fitting relative to DMSO as the negative control and baseline of activity. Using a type of inducible reporter, measures of mRNA induction for gain or loss-of-signal activity can be used to understand regulation of transcription factor activity. To generalize the intended target to other relatable targets, this assay endpoint is annotated to the transporter intended target family, where the subfamily is organic cation transporter.
A total of 1060 chemcials from the ToxCast library were tested in eight-point concentration-response experiments. Cell culture and cytotoxicity assays were conducted at Thermo Fisher Scientific's Custom Services facility (Madison, WI). A single lot of human HepaRG cells (Thermo Fisher Scientific, Frederick, MD) was used for the cell culture experiments. 96-well format collagen type I coated plates of human HepaRG cells were prepared using established methods. Briefly, cryopreserved HepaRG cells were thawed, plated at a density of approximately 100,000 cells/well in HepaRG Thaw, Plate, and General Purpose media (HPRG770, Thermo Fisher Scientific), and incubated for 48 hours. 0.5% DMSO was selected as vehicle control to balance the requisite need of DMSO in HepaRG cultures to maintain differentiation (for example, baseline metabolism, proportions of hepatocytes vs. cholangiocytes), while enabling further hepatic receptor pathway activation (for example, PXR and CAR) in response to chemical exposure. 48 hours after plating, the culture medium was replaced with HepaRG Serum-Free Incudtion Media. Cells were exposed to each test chemical in duplicate and maintained in CO2 incubators for another 48 hours. Chemical plates were thawed to room temperature and 200x concentrations of treatment groups were prepared. 8-point conentration-reponse curves were made with the highest exposure at 100 uM, followed by half-log dilutions, all in 0.5% DMSO. Each test plate contained variouse controls, induction positive controls (1mM phenobarbital), cytotoxicity positive controls ([…] aflatoxin B1), vehicle controls (0.5% DMSO), and total lysis controls (0.5% DMSO). Cell morphology images were taken using an Essen IncuCyte FLR automated microscope, with six 96-well plates imaged in about 24 minutes. Images were captured and exported and JPEG files. Spent culture media was transfered to black-well plates for the LDH assay, and remaining media was sorted at -80 C for later use. Cells were treated with RLT buffer and frozen until shipped for gene expression analysis. Total RNA was isolated from the cell suspension in 75 uL of Buffer RLT (Qiagen, Germantown, MD 20874) by Quintiles/Expression Analysis (Durham, NC) using a custom isolation procedure. Total RNA from each plate well was transferred to a preamplification plate. Fluidigm's 96.96 Dynamic ArrayTM (Fluidigm, Amsterdam, the Netherlands) technology was used for gene expression analyses by quantitative reverse transcription polymerase chain reaction (qRT-PCR, performed by Quintiles/Expression Analysis, Durham, NC)89. Standard TaqManTM Assays (Applied Biosystems/ThermoFisher Scientific, Foster City, CA) were used to assess the expression of 93 genes selected based on their selectivity and sensitivity to important hepatic receptors known to be modulated by environmental chemicals; importance in human hepatocyte functionality; and hepatotoxicity. […]

Row | SMILES | outcome | AC50
1 | CCCN(CCC)c1c([N+](=O)[O-])cc(C(F)(F)F)cc1[N+](=O)[O-] | inactive | 
2 | O=[N+]([O-])c1c(Cl)c(Cl)c(Cl)c(Cl)c1Cl | inactive | 
3 | CCC(C)Nc1c([N+](=O)[O-])cc(C(C)(C)C)cc1[N+](=O)[O-] (stereo not given) | inactive | 
4 | Clc1ccccc1-c1nnc(-c2ccccc2Cl)nn1 |  | 50 µM (active)
5 | C[C@H]1[C@H](c2ccc(Cl)cc2)SC(=O)N1C(=O)NC1CCCCC1 |  | 50 µM (active)
6 | CCOC1Oc2ccc(OS(C)(=O)=O)cc2C1(C)C (stereo not given) |  | 71.9 µM (active)
7 | O=C(NC(=O)c1c(F)cccc1F)Nc1ccc(OC(F)(F)C(F)OC(F)(F)F)c(Cl)c1 (stereo not given) | inactive | 
8 | CC(C)OC(=O)Nc1cccc(Cl)c1 | inactive | 
9 | CCOCN(C(=O)CCl)c1c(C)cccc1CC |  | 81.1 µM (active)
10 | Oc1cc(Cl)ccc1Oc1ccc(Cl)cc1Cl | inactive | 86 µM (active)
11 | CNC(=O)CSP(=S)(OC)OC | inactive | 
12 | Oc1ccc(Cl)cc1Cc1ccccc1 | inactive | 91.8 µM (active) and 91.6 µM (active)
13 | CN1CSC(=S)N(C)C1 | inactive | 
14 | O=C(O)C(F)(F)C(F)(F)C(F)(F)C(F)(F)C(F)(F)C(F)(F)C(F)(F)F | inactive | 
15 | CCCN(CCOc1c(Cl)cc(Cl)cc1Cl)C(=O)n1ccnc1 |  | 29.5 µM (active)
16 | O=S(=O)(O)C(F)(F)C(F)(F)C(F)(F)C(F)(F)C(F)(F)C(F)(F)C(F)(F)C(F)(F)F | inactive | 90.2 µM (active) and 89.8 µM (active) and 83.1 µM (active)
17 | N#CN | inactive | 
18 | CNC(=O)/C=C(\C)OP(=O)(OC)OC | inactive | 
19 | CC(C)N(C(=O)COc1nnc(C(F)(F)F)s1)c1ccc(F)cc1 |  | 39.5 µM (active)

Row | SMILES | outcome | AC50
20 | ClC1C(Cl)C(Cl)C(Cl)C(Cl)C1Cl (stereo not given) | inactive | 
21 | O=C(O)CCCOc1ccc(Cl)cc1Cl | inactive | 
22 | O=C1c2ccccc2C(=O)N1SC(Cl)(Cl)Cl | inactive | 
23 | CCC(C)(NC(=O)c1cc(Cl)c(C)c(Cl)c1)C(=O)CCl (stereo not given) |  | 82.9 µM (active)
24 | COP(=S)(OC)Oc1ccc([N+](=O)[O-])cc1 | inactive | 
25 | CC[C@H](C)[C@H]1O[C@]2(C=C[C@@H]1C)C[C@@H]1C[C@@H](C/C=C(\C)[C@@H](O[C@H]3C[C@H](OC)[C@@H](O[C@H]4C[C@H](OC)[C@@H](O)[C@H](C)O4)[C@H](C)O3)[C@@H](C)/C=C/C=C3\CO[C@@H]4[C@H](O)C(C)=C[C@@H](C(=O)O1)[C@]34O)O2 (tested in a mixture with another compound) |  | 9.94 µM (active)
26 | COc1nn(CSP(=S)(OC)OC)c(=O)s1 | inactive | 
27 | CC1(c2ccc(Oc3ccccc3)cc2)OC(=O)N(Nc2ccccc2)C1=O (stereo not given) |  | 13.5 µM (active)
28 | CC(C)(C)C(O)C(Oc1ccc(Cl)cc1)n1cncn1 (stereo not given) | inactive | 
29 | O=C(Nc1ccccc1)Nc1cnns1 |  | 70 µM (active)
30 | O=[N+]([O-])/N=C1\NCCN1Cc1ccc(Cl)nc1 |  | 50 µM (active)
31 | CC(C)(C)C(O)/C(=C\c1ccc(Cl)cc1Cl)n1cncn1 (stereo not given) |  | 21 µM (active)
32 | C#CCN1C(=O)COc2cc(F)c(N3C(=O)C4=C(CCCC4)C3=O)cc21 | inactive | 
33 | CCc1ccc(C(=O)NN(C(=O)c2cc(C)cc(C)c2)C(C)(C)C)cc1 | inactive | 
34 | O=S1OCC2C(CO1)C1(Cl)C(Cl)=C(Cl)C2(Cl)C1(Cl)Cl (stereo not given) |  | 63 µM (active)
35 | O=C(O)COc1ccc(Cl)cc1Cl | inactive | 
36 | CCC(C)(C)C(=O)OC1=C(c2ccc(Cl)cc2Cl)C(=O)OC12CCCCC2 | inactive | 
37 | Cc1[nH]c(=O)n(C(C)(C)C)c(=O)c1Cl | inactive | 
